Experimental data reported in PubChem BioAssay AID504332 (National Center for Advancing Translational Sciences (NCATS), 2011).
Among all 350,000 compounds or so, about 31,000 (8.9%) were called active. Not shown: some 15% with an inconclusive outcome. This excerpt belongs to a sample that is enriched for actives. Unmarked numbers belong to inactive results. Calls come from the whole dose curve; as a rule, active = well fitted inhibition curve with a large enough effect; inconclusive = small, poorly fitted or top-dose-only effect; inactive = no such curve, though single readings can be large or run the other way.

Target: Histone-lysine N-methyltransferase EHMT2 (Homo sapiens) (UniProt Q96KQ7)
Experiment: qHTS Assay for Inhibitors of Histone Lysine Methyltransferase G9a; note: nearly all actives have a fitted effect of over 75% in size
Conditions: G9a H3K9 monomethylation, AlphaScreen, 2 h; series mostly up to 59 µM; activity, negative = inhibition: at the top concentration
Summary of the method: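 AlphaScreen read-out: biotin-H3K9 peptide (500 nM) methylation by 20 nM enzyme with 20 uM SAM, 2 h at room temperature after 15 min compound preincubation; anti-monomethyl H3K9 antibody plus donor/acceptor beads, 10 min dark.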
% is set by controls: 0 for no effect and ±100 for the full control effect; potency is the fitted concentration of half-maximal effect.

Sequence of Histone-lysine N-methyltransferase EHMT2 (Homo sapiens) (Q96KQ7 913-1193 limits assumed): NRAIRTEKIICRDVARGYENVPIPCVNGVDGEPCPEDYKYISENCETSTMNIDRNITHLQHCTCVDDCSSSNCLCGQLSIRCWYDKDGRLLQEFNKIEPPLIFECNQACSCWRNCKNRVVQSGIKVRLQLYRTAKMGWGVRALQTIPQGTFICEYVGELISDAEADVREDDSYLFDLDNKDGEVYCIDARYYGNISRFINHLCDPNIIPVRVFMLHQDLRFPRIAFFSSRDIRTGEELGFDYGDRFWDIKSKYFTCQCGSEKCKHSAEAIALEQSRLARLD

Structure (SMILES) | activity, negative = inhibition | Potency
CCCCN(C)c1ccc([N+](=O)[O-])cc1 | 9.6% | –
Cc1cc(C)c(OCC(=O)N/N=C/c2ccco2)c(C)c1 | 16.5% | –
Cc1ccc2nc(-c3ccncc3)cc(C(=O)Nc3ccncc3)c2c1 | -0.776% [at 102 µM] | –
COc1ccc(C(=O)Nc2ccccc2C(=O)N/N=C/c2ccc(O)c(OC)c2)cc1 | -4.54% [at 2.33 µM] | –
Fc1ccc(COc2ccc(-c3nnco3)cc2)cc1 | 14.6% [at 102 µM] | –
O=C(CSc1cccc[n+]1[O-])c1ccc(-c2ccccc2)cc1 | – | 3.55 µM (active)
COc1ccc(NC(=O)CN(C)C(=O)c2ccc(COc3ccccc3)o2)cc1 | 8.51% [at 102 µM] | –
OC(COc1cccc2ccccc12)CN1CCN(c2ccccn2)CC1 (configuration not stated) | – | 50.1 µM (active)
COc1ccc(N2C(=O)CC(Sc3n[nH]c(-c4ccc(C)cc4)n3)C2=O)cc1 (configuration not stated) | – | 1.58 µM (active)
COc1cc2c(cc1OC)[C@@H](Cc1cc(OC)c(OC)c(OC)c1)[N+](C)(CCCOC(=O)CC/C=C/CCC(=O)OCCC[N+]1(C)CCc3cc(OC)c(OC)cc3[C@H]1Cc1cc(OC)c(OC)c(OC)c1)CC2 (some centres not stated) | 6.96% [at 12.7 µM] | –
CC(C)CN(C(=O)c1ccc2c(c1)OCO2)C1CCS(=O)(=O)C1 (configuration not stated) | -5.1% [at 102 µM] | –
CCCOc1ccc(-c2c(C(=O)N/N=C/c3ccco3)nnn2-c2nonc2N)cc1 | 19.6% [at 102 µM] | –
CCCCOC(=O)CSc1ncnc2sc3c(c12)CCC(C)C3 (configuration not stated) | 76.4% | –
COc1ccc(Cl)cc1S(=O)(=O)N1CCC(O)(c2ccc(Cl)cc2)CC1 | 39.4% | –
c1ccc(CNc2ncnc3[nH]ncc23)cc1 | 0.452% | –
COC(=O)c1ccc(NC(=O)c2cnn(-c3ccc(Cl)cc3)c2C2CCN(C(=O)OC(C)(C)C)CC2)cc1 | -29.6% | –
COc1ccc(-c2onc(C)c2C)cc1S(=O)(=O)NCc1cccs1 | 1.71% | –
Cc1cccc(N2CCN(C(=O)c3cc4c(=O)oc5ccccc5c4s3)CC2C)c1 (configuration not stated) | -6.57% | –
Cc1ccc2c(c1)c1ncn(Cc3ccc(F)cc3)c(=O)c1n2C | 23.9% | –
COc1ccc(CNCCCO)cc1OC | 5.75% | –
CCOC(=O)C(Cc1ccc(N)cc1)N1C(=O)c2ccccc2C1=O (configuration not stated) | – | 50.1 µM (active)
CCc1ccc(CNCc2c(C(=O)O)n(Cc3ccc(F)cc3Cl)c3cc(OC)ccc23)cc1 | -2.34% | –
CS(=O)(=O)c1ccc2nc(NC(=O)CN3CCCCCC3)sc2c1 | – | 17.8 µM (active)
O=C(CCn1nnnc1CN1CCOCC1)N1CCC(c2ccccc2Cl)C1 (configuration not stated) | 68.2% [at 102 µM] | –

Structure (SMILES) | activity, negative = inhibition | Potency
O=C(Nc1ccccn1)C1CCN(S(=O)(=O)c2ccccc2)CC1 | -10.1% [at 12.7 µM] | –
COc1cc(CN(CC2CCCO2)C(=O)c2ccccc2F)cc(OC)c1OC (configuration not stated) | -3.03% | –
CCC(=O)N1CCc2cc(Br)cc(S(=O)(=O)NCc3ccc(Cl)cc3)c21 | -4.97% | –
Cc1csc2nc(COC(=O)c3cccc(N(C)C)c3)cc(=O)n12 | 3.53% [at 2.33 µM] | –
COc1ccc(NC(=O)CCN2CCCC2)c(OC)c1 | -43.1% | –
COc1cc(/C=N/Nc2nn3cnnc3c3ccccc23)cc(OC)c1OC | -5.49% | –
O=C(NCc1ccccc1Cl)c1cccn1-c1nnc(N2CCCCC2)s1 | -23.5% | –
CCOC(=O)c1cc2c(n(-c3ccc(C)cc3)c1=O)CCCC2=O | – | 17.8 µM (active)
Cc1ccc([N+](=O)[O-])c(OCCCNCC(C)O)c1 (configuration not stated) | – | 12.6 µM (active)
CCCCn1c(N)c(N(CCC(C)C)C(=O)COC(=O)c2cccnc2OCC)c(=O)[nH]c1=O | 10.4% | –
CCCn1c2ccccc2c2cnn(CC(=O)N(C)c3ccccc3CC)c(=O)c21 | -27.2% | –
c1ccc(-c2oc3ncnc(N4CCOCC4)c3c2-c2ccccc2)cc1 | -7.86% [at 12.7 µM] | –
Cc1ccccc1-c1nc2cc(NC(=O)c3cccc(OCCC(C)C)c3)ccc2o1 | 0.952% | –
Cc1ccccc1OCC(=O)Nc1ccc2c(c1)ncn2C | -10.2% [at 0.501 µM] | –
Cc1cc(C)nc(S/C=C/C(=O)c2ccccc2)n1 | – | 22.4 µM (active)
COc1ccc(Cl)cc1NC(=O)C1CC(=O)N(c2ccc(F)cc2)C1 (configuration not stated) | -1.46% [at 12.7 µM] | –
CCN1C(=O)C(=O)N(CC(=O)Nc2cc(C)ccc2C)C1=O | 1.01% [at 2.33 µM] | –
Cc1ccc(-c2nc(Cn3c(=O)cc(-c4ccccc4)c4c(C)nn(C)c43)c(C)o2)cc1 | 9.13% | –
CN1C(=O)c2ccccc2Sc2ccc(NC(=O)Cc3ccc(Cl)cc3)cc21 | 6.98% | –
COc1ccc(-c2nnc(SCC(=O)Nc3cccnc3Cl)n2C)cc1 | – | 20 µM (active)
COc1ccc(-c2nc(SCC(=O)N3CCCCC3C)n[nH]2)cc1 (configuration not stated) | 2.49% | –
CN1CCN(NC(=O)Nc2ccc(Br)cc2)CC1 | 10.4% [at 102 µM] | –
COc1ccc(N=Cc2c(O)[nH]c3ccccc23)cc1OC | – | 50.1 µM (active)
